Assay outcomes (PubChem)
The list is not random: actives were taken first. Their share in the collection is about 1.4%.
p53 reactivator: mutant p53 re-activation in reporter cells; H1299 p53-A138V BP100-luciferase reporter, luminescence, 24 h; Potency, µM (doses to about 92.2 µM), most hits filed as activators; actives 0.063% (n = 320,000); AID 504706; note: nearly all actives have a fitted effect of over 45% in size
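H1299 (p53-null), stable ts p53-A138V + BP100-Luc; 1000 cells/well, Opti-MEM/10% FBS; cpd 4 pt, 1:5; 24 h, 37 deg C, 5% CO2; detection reagent 10 min RT; luminescence.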
IL-2 act: IL-2 activation; IL-2 activation reporter assay, cell-based qHTS; stimulated with anti-CD3/CD4/CD28 beads; in transgenic mouse T cells; activation, % (series mostly up to about 46 µM); actives 0.065% (n = 360,000); AID 652025; in the data active = activation above about 50%; inconclusive = mostly about 30% to 49%
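Screening format: compound pinned onto unstimulated transgenic mouse T cells, 60 min incubation, then anti-CD3/anti-CD4/anti-CD28 bead stimulation for 18 hours at 37 degrees C, followed by EGFP and DsRed detection.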
uPA generation: blocks generation of uPA at the cell surface | cell surface uPA generation assay, qHTS | Potency, µM (highest dose often 38.3 µM), hits mostly inhibitors | actives 0.31% (n = 330,000) | AID 540303; active = well fitted inhibition curve with a large enough effect; inconclusive = small, poorly fitted or top-dose-only effect; inactive = no such curve, though single readings can be large or run the other way; tested in mouse RAW 264.7 cells; note: nearly all actives have a fitted effect of over 55% in size
TCR activator: activates T cell receptor signaling; primary human leukocytes, anti-CD3, IL-2 HTRF, 48 h; Potency, µM (highest dose often 9.22 µM), hits mostly activators; 330,000 tested, under 10 active
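TCR engagement came from a-CD3 beads alone, with compounds added to primary human leukocytes for 48 hr. Secreted IL-2 bridged europium cryptate- and d2-labelled anti-IL-2 antibodies, giving FRET emission at 665nm after 320nm excitation.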
BRCA1 expr act: activators of BRCA1 expression | MCF7-BRCA1-FFLuc reporter, luminescence, 48 h; response scale: scaled: vehicle 0%, 10 µM genistein 100% | AID 624202 | Potency, µM (top dose mostly 46.1 µM), usual class: activators | actives 1.1% (n = 380,000); note: nearly all actives have a fitted effect of over 80% in size
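MCF7-BRCA1-FFLuc, 2000 cells/well; 2 h attach, 37 °C/5% CO2; compound 48 h; luciferase substrate 15 min; luminescence end-point. Norm. to genistein 10 microM max activation and DMSO; concentration-response curves fitted.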
A number is an active result; 0 = inactive; ? = inconclusive; - = no result given. Unless noted, calls come from the whole dose curve; as a rule, active = well fitted curve in the direction sought with a large enough effect; inconclusive = small, poorly fitted or top-dose-only effect, or another doubt; inactive = no such curve, though single readings can be large; an effect the other way counts as inactive or inconclusive.

SMILES | p53 reactivator | IL-2 act | uPA generation | TCR activator | BRCA1 expr act
COc1ccccc1/C=N/N1C(=O)C2C3C=CC(CC3)C2C1=O (centres undefined) | 0 | 0 | 0 | 0 | 0
COc1ccc(NC(=O)/C=C/c2ccc(F)cc2)cn1 | ? | 0 | 0 | 0 | 0
Cc1cn2c(=O)cc(COC(=O)COc3ccc(C)c(C)c3)nc2s1 | - | - | - | - | 0
O=C(c1cc(COc2ccc(-n3cncn3)cc2)on1)N1CCCC1 | - | 0 | 0 | 0 | 0
O=C(CSc1nnc(-c2ccco2)n1Cc1ccccc1)c1ccccc1 | 0 | 0 | 0 | 0 | 3.98µM
Cc1ccc(Cn2nc(C)cc2C(=O)Nc2ccccc2Cl)cc1 | ? | 0 | 0 | 0 | 4µM
Cc1ccc2nc(-c3ccc(C)o3)c(Nc3ccc(Cl)cc3)n2c1 | - | - | - | - | 0
O=C(NCc1ccco1)c1ccc2ccccc2c1 | ? | 0 | 0 | 0 | 11.2µM
COc1cccc2cc(-c3nc(-c4cccs4)cs3)c(=O)oc12 | ? | 76.3 | 0 | 0 | 0
O=C(NCCC(=O)N1CCCCC1)c1ccc(Br)cc1 | ? | 0 | 0 | 0 | 10µM
COc1ccc2cnn(-c3ccc(OC(F)(F)Cl)cc3)c(=O)c2c1OC | 0 | 0 | 0 | 0 | 0
CCOc1ccccc1NCc1cc(=O)oc2cc(C)ccc12 | 0 | 0 | 0 | 0 | 0
CNc1ccc(/C=C(\C#N)c2ccccn2)cc1[N+](=O)[O-] | 0 | 0 | 0 | 0 | 10µM
CC(=O)Oc1ccc(/C=N/NC(=S)Nc2ccccc2)cc1 | ? | 0 | 0 | 0 | 11.2µM
CCCCc1nc2cc(C(=O)N3CCC[C@H]3CO)ccc2o1 | ? | 0 | 0 | 0 | 0
COc1ccccc1/C=C/C=N/NC(=O)c1ccccn1 | 0 | 0 | 0 | 0 | 5.01µM
Cc1nn(CCOc2ccccc2)c(=O)n1-c1ccccc1 | 0 | 0 | - | 0 | ?
Cc1ccc(C)c(NC(=O)CN2CCSc3ccc(S(=O)(=O)N4CCCC4)cc32)c1 | - | - | - | - | 0
O=C(c1ccc2c(=O)n(-c3ccccc3)c(=O)[nH]c2c1)N1CCN(Cc2cccs2)CC1 | - | - | - | - | 0
COc1ccc(NC(=O)Cn2c(=O)ccc3cc(S(=O)(=O)N4CCCC4)ccc32)cc1Cl | - | - | - | - | 0
CCOC(=O)c1ccc(NC(=O)Nc2cccc(C)n2)cc1 | 0 | 0 | 0 | 0 | 0
O=S(=O)(c1ccccc1)c1nc(-c2ccccc2)oc1N1CCN(c2cccc(Cl)c2)CC1 | - | - | - | - | 0
CCCCC(CC)CNC(=O)c1ccc2c(=O)n(CCOC)c(=O)[nH]c2c1 (centres undefined) | - | - | - | - | 0
N/C(=N\N=C\c1ccc(Br)o1)c1nonc1N | 0 | 0 | 0 | 0 | 10µM
Cc1nc(S(=O)(=O)N2CCN(c3cccc(Cl)c3)CC2)cn1C | - | - | - | - | 0
SMILES | p53 reactivator | IL-2 act | uPA generation | TCR activator | BRCA1 expr act
Cc1noc(C)c1C(=O)Nc1nc2ccc(S(C)(=O)=O)cc2s1 | 0 | 0 | 5.01µM | 0 | 0
CCOc1ccc(Nc2sc(C(=O)c3ccc4c(c3)OCO4)c(N)c2S(=O)(=O)c2ccc(C)cc2)cc1 | - | - | - | - | 0
Clc1ccc(CN=C2Nc3ccccc3CS2)cc1 | ? | 0 | - | 0 | 8.91µM
CN(C)S(=O)(=O)c1ccc(C(=O)NCCOc2ccc(F)cc2)cc1 | 0 | 0 | - | 0 | 11.2µM
COc1cccc(Nc2nc(-c3ccccc3O)nc3ccccc23)c1 | 0 | 64.1 | 0 | 0 | 0
CCCCc1ccc(NC(=O)CC(C)=O)cc1 | 0 | 0 | - | 0 | 0
COc1ccc(-c2ccc(C(=O)Nc3cccc(F)c3)c3occc23)c(C)c1 | - | 0 | - | - | ?
CN(C)CCCNc1nccc(N2CCN(C)CC2)n1 | - | - | - | - | 0
CCCC(=O)Nc1nnc(-c2ccc3c(c2)OCCO3)o1 | 0 | 0 | 0 | 0 | 6.31µM
Cc1ccc(S(=O)(=O)Nc2c(C)n(C)n(-c3ccccc3)c2=O)cc1C(=O)OC(C)C(=O)c1ccccc1 (centres undefined) | - | 0 | 5.01µM | 0 | 0
CCOC(=O)c1ccc(N=c2sc(C(=O)OC)cc(=O)n2Cc2ccco2)cc1 | 0 | 0 | 6.3µM | 0 | 0
O=C(Nc1cccc(-c2nc3ccccc3o2)c1)c1cc([N+](=O)[O-])ccc1N1CCOCC1 | - | - | - | - | 0
Nc1ccc(NC(=O)NC2CCCCC2)cc1[N+](=O)[O-] | 0 | 0 | 0 | 0 | 3.98µM
COc1cccc(-c2cc(C(=O)N3CCCCC3C)no2)c1 (centres undefined) | ? | 0 | ? | 0 | 2.82µM
COc1ccc(-n2ccnc(NCCc3ccccc3)c2=O)cc1OC | - | - | - | - | 0
O=C1CC2C(CC(OC(=O)c3ccc(-c4ccccc4)cc3)C2CO)O1 (centres undefined) | 0 | 0 | 0 | 0 | ?
CCn1nc(-c2ccc(C)cc2)nc2c(=O)n(C)c(=O)nc1-2 | - | - | - | - | 0
Cc1ccccc1NC(=O)N1CCCC(c2nc(-c3ccc(C(C)C)cc3)no2)C1 (centres undefined) | 44.7µM | 0 | - | 0 | 0
COc1ccccc1C(=O)Nc1cccc(OCc2cc(=O)n3c(C)csc3n2)c1 | - | - | - | - | 0
CCc1ccc(NC(=O)C2CCCN(S(=O)(=O)c3cccc4nsnc34)C2)cc1 (centres undefined) | - | - | - | - | 0
Cc1cccc(-c2nsc(SCC(=O)N3CCCC3)n2)c1 | 0 | 0 | 0 | 0 | ?
O=C(NCCc1ccccc1)c1noc2c1CCCCC2 | ? | 0 | - | 0 | 3.98µM
O=C(CN1C(=O)CCC1=O)Nc1nc(-c2nc3ccccc3s2)cs1 | ? | 0 | ? | 0 | 5.01µM
Cc1ccc(C(=O)CC(=O)c2ccccc2)cc1 | 0 | 0 | 0 | - | 5.01µM
COc1ccccc1C(=O)NCC(=O)N1CCN(c2ncccn2)CC1 | 0 | 0 | 0 | - | 0
SMILES | p53 reactivator | IL-2 act | uPA generation | TCR activator | BRCA1 expr act
CCOc1ccc(NC(=O)CCc2c(C)nc3cc(-c4ccccc4OC)nn3c2C)cc1 | - | - | - | - | 0
Cc1ccc(C(=O)N/N=C\c2ccccc2[N+](=O)[O-])cn1 | 0 | 0 | ? | 0 | 4.47µM
c1coc(CNc2nc3ccccc3s2)c1 | ? | 0 | 0 | 0 | 3.2µM
Cc1ccc(Cn2c(=O)c3cccnc3n(Cc3ccc(F)cc3)c2=O)cc1 | - | - | - | - | 0
O=C(NCc1ccco1)c1sc2cc(F)ccc2c1Cl | 0 | 0 | 0 | 0 | 12.6µM
COc1ccc(-c2ccc(C(=O)Nc3cccc(N(C)C)c3)c3occc23)c(C)c1 | - | 0 | - | - | 2.51µM
CCCCNC(=O)C(=O)N/N=C/c1ccc(OCc2ccccc2)cc1 | 0 | 0 | ? | 0 | 0
Cc1ccc(C(=O)NCC(=O)N(C)Cc2ccccc2C)s1 | - | 0 | - | - | 11µM
COC(=O)c1ccc(COc2cccc(C)c2C)cc1 | ? | 0 | 0 | 0 | 10µM
O=C1C2CCCCN2C(=O)N1CCN1CCN(c2cccc(Cl)c2)CC1 (centres undefined) | - | 0 | 0 | 0 | 0
CCOc1ccc(C(=O)Nc2ccc3[nH]ncc3c2)cc1 | 0 | 0 | 5µM | - | 0
Cc1cccc(NC(=O)Cn2nnc3ccccc32)c1 | 0 | 0 | 0 | 0 | 12.6µM
